# Laboratory results as given in PubChem BioAssay.
# Calls of active or inactive are those of the source.
# Experiments:
# [1] = adipocyte viability effects, profiling panel, cell-based, 3T3-L1 adipocytes, calcein-AM fluorescence, 48 h, basal (AID 1163); details: 3T3-L1 adipocytes viability, higher = more signal
# [2] = HepG2 cell viability effects, profiling panel, calcein-AM fluorescence, 48 h, basal (AID 1164); details: higher = more signal
# [3] = MM1S cell viability effects, profiling panel, calcein-AM fluorescence, 48 h, basal (AID 1165); details: higher = more signal;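 also: viability of MM1S multiple myeloma cells under basal unstimulated conditions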
# [4] = basal RPMI8226 viability, no added stimulus, profiling panel, cell-based, calcein-AM fluorescence, 48 h, PK04 Diversity Set (AID 1166); details: RPMI8226 myeloma viability, higher = more signal;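 also: cells grown under basal conditions without added stimulus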
# [5] = basal HepG2 mitochondrial membrane potential changes, profiling panel, cell-based, JC-1 fluorescence, 24 h, 100 nL compound (AID 1167); details: higher = more signal
# [6] = basal 3T3-L1 adipocyte mitochondrial potential changes, profiling panel, cell-based, JC-1 fluorescence, 3T3-L1 adipocytes, 24 h, 100 nL compound (AID 1168); details: JC-1 mitochondrial fluorescence, higher = more signal, called active from +8 up or from −8 down
# [7] = basal RPMI8226 mitochondrial membrane potential changes, profiling panel, cell-based, JC-1 fluorescence, 24 h, 100 nL compound (AID 1169); details: RPMI8226 myeloma, JC-1 mitochondrial potential fluorescence, higher = more signal
# [8] = basal MM1S mitochondrial membrane potential changes, profiling panel, cell-based, JC-1 fluorescence, 24 h, 100 nL compound (AID 1170); details: higher = more signal
# [9] = A549 lung cancer cell viability effects, profiling panel, resazurin fluorescence, 24 h, PK04 Diversity Set (AID 1171); details: higher = more signal, called active from +8 up or from −8 down
# [10] = HepG2 liver cancer cell viability effects, profiling panel, resazurin fluorescence, 24 h, PK04 Diversity Set (AID 1172); details: higher = more signal
# [11] = basal S. cerevisiae growth modulation, no modifier, primary screen, OD600, strain BY4716, 24 h, basal condition (AID 1173); details: OD600, 24 h, higher = more signal, called active from +8 up or from −8 down
# [12] = MM1S myeloma cell viability, profiling panel, resazurin fluorescence, basal, 24 h, PK04 Diversity Set (AID 1174); details: higher = more signal, called active from +8 up or from −8 down;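 also: MM1S multiple myeloma cell line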
# [13] = biological target: Dihydroorotate dehydrogenase (quinone), mitochondrial (Plasmodium falciparum (isolate 3D7)) (UniProt Q08210); test: PfDHODH enzyme inhibitors, primary screen, biochemical, C-terminal His tag, absorbance 600 nm (AID 1175); details: DCIP absorbance 600 nm, higher = more signal, called active from +8 up or from −8 down;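 also: recombinant parasite enzyme with a five histidine tag at its C terminus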
# [14] = S. cerevisiae RM11-1a growth modifiers, primary screen, strain RM11-1a, OD600, basal, 24 h (AID 1177); details: OD600, 24 h, higher = more signal, called active from +8 up or from −8 down;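 also: cultures grown under basal conditions with no added stressor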
# [15] = E. coli acrAB mutant growth effects, primary screen, E. coli filamentation inducers, strain DRC39, OD650, 24 h (AID 1178); details: higher = more signal, called active from +8 up or from −8 down;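 also: growth measured as culture turbidity by optical density at 650 nm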
# [16] = E. coli acrAB mutant growth effects, primary screen, E. coli filamentation inducers, strain DRC39, OD650, 48 h (AID 1179);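 also: screen aims at cell division blockers that make cells filament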; details: E. coli DRC39 delta-acrAB growth, higher = more signal, called active from +8 up or from −8 down
# [17] = RPMI8226 myeloma cell viability, profiling panel, resazurin fluorescence, basal, 24 h, PK04 Diversity Set (AID 1180); details: higher = more signal;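 also: RPMI8826 multiple myeloma cell line at 5000 cells per well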
# [18] = biological target: E3 ubiquitin-protein ligase XIAP (Homo sapiens) (UniProt P98170); test: XIAP binders, primary screen, biophysical, small-molecule microarray, fluorescence 635 nm (AID 1181); details: small-molecule microarray binding, higher = more signal;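 also: score merges 667 nm emission and signal to noise over triplicate slides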
# [19] = system: XIP peptide (Xip251-270) binding; test: small-molecule binders of XIP peptide, primary screen, biochemical, small-molecule microarray, fluorescence 635/667 nm, 0.1 µg/mL protein (AID 1182); details: fluorescent protein binding, 635 nm, higher = more signal, called active from +8 up or from −8 down
# XIP peptide (Xip251-270) = test: small-molecule binders of XIP peptide, primary screen, biochemical, small-molecule microarray, fluorescence 635/667 nm, 0.5 µg/mL protein (AID 1183); details: small-molecule microarray binding, fluorescence 635 nm; higher = more signal
# Dihydroorotate dehydrogenase (quinone), mitochondrial (Plasmodium falciparum (isolate 3D7)), sequence (Q08210 whole entry, looked up): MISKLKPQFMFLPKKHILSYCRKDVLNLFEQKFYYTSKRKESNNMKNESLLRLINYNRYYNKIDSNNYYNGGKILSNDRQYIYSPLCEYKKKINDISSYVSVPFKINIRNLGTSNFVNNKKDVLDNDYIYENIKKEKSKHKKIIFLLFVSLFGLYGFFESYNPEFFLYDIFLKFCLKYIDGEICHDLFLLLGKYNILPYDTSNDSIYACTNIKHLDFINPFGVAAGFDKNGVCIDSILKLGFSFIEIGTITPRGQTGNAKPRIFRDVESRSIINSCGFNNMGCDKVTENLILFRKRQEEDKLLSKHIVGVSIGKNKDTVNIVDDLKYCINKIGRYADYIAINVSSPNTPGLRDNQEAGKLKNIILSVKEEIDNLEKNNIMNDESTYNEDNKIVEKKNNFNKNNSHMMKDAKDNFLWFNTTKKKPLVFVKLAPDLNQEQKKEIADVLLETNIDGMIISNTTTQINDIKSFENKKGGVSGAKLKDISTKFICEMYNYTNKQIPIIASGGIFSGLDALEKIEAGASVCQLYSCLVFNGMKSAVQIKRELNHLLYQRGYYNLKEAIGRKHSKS
# E3 ubiquitin-protein ligase XIAP (Homo sapiens), sequence (P98170 whole entry, looked up): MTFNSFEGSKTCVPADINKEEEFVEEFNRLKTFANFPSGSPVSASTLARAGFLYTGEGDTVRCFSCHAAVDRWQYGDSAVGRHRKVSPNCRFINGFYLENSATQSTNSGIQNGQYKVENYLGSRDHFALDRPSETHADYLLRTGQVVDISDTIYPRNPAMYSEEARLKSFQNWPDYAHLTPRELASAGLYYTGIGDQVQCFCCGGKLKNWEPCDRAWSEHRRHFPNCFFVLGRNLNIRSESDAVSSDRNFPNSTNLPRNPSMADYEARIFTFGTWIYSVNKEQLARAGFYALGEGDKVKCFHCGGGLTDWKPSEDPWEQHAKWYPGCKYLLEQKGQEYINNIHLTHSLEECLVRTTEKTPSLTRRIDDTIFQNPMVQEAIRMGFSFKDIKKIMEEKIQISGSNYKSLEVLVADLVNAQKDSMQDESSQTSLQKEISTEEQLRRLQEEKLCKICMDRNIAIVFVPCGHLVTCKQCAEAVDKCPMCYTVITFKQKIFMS
SMILES,z-score [1],z-score [2],z-score [3],z-score [4],z-score [5],z-score [6],z-score [7],z-score [8],z-score [9],z-score [10],z-score [11],z-score [12],composite z-score [13],z-score [14],z-score [15],z-score [16],z-score [17],composite z-score [18],composite z-score [19],composite z-score (XIP peptide (Xip251-270))
C=C(C(=O)CC[C@H](OC(C)=O)c1ccc(CO)o1)C(C)C,2.11,-1.14,-2.73,-0.639,0.672,2.3 (inactive),-0.378,0.548,-0.158 (inactive),0.0204,-0.273 (inactive),0.0516 (inactive),-0.969 (inactive),-0.487 (inactive),1.63 (inactive),0.359 (inactive),0.739,0.0028,2.48 (inactive),-0.365
O=C1N(CCS(=O)(=O)c2ccccc2)Cc2ccccc2[C@@H]2OC(c3ccc(OCCCO)cc3)=N[C@]12Cc1ccccc1,2.11,0.288,-0.0623,-0.222,0.194,0.401 (inactive),-1.11,-0.693,-0.77 (inactive),0.309,1.72 (inactive),-0.739 (inactive),0.913 (inactive),4.1 (inactive),2.25 (inactive),1.05 (inactive),-0.384,-0.121,1.73 (inactive),0.927
CC(C)C[C@@H]1NC(=O)[C@@]23C(=O)N[C@@H](Cc4ccccc4)C2[C@H](C)[C@@]2(C)O[C@H]2C3/C=C/CC/C=C/CNC(=O)[C@@H](C)NC1=O (stereo not given in full),1.98,-0.309,0.827,-0.386,1.82,0.918 (inactive),-0.205,2.11,-0.613 (inactive),-0.589,-1.92 (inactive),0.603 (inactive),0.596 (inactive),-0.209 (inactive),2.5 (inactive),1.34 (inactive),0.866,-0.227,-0.804 (inactive),-0.0387
CCCCCN1CC=CC23O[C@@H]4/C=C\CCC(C)OC(=O)C4[C@H]2C(=O)N(CCCO)[C@@H]3C1=O (stereo not given in full),1.42,0.495,-1.25,0.279,0.197,0.399 (inactive),0.318,0.962,0.427 (inactive),0.605,-1.26 (inactive),1.5 (inactive),0.564 (inactive),-0.599 (inactive),1.54 (inactive),1.11 (inactive),1.4,-0.0351,0.156 (inactive),-0.827
C/C=C/[C@@H](CCn1cc(CCO[Si](C(C)C)(C(C)C)C(C)C)nn1)[Si](C)(C)c1ccc(OC)cc1,0.925,0.359,-1.17,-1.21,3.71,1.12 (inactive),0.236,2.03,7.86 (inactive),4.46,-2.21 (inactive),1.91 (inactive),-1.14 (inactive),-4 (inactive),2.42 (inactive),1.89 (inactive),5.22,-0.169,-0.411 (inactive),-1.48
CC(CO)N1C(=O)[C@@H]2C3C(=O)OCCC/C=C\[C@H]3OC23C=CCN(Cc2ccccc2)C(=O)[C@@H]13 (stereo not given in full),-0.154,0.547,2.05,-0.172,0.797,1.86 (inactive),-0.0742,0.322,0.754 (inactive),0.918,-0.703 (inactive),0.462 (inactive),-0.761 (inactive),-0.985 (inactive),1.6 (inactive),1.97 (inactive),0.526,-0.0333,-0.554 (inactive),-0.736
C=CCN1C(=O)[C@@]2(O[C@@H](CCn3cc(CCO)nn3)[C@H]([Si](C)(C)c3ccc(OC)cc3)[C@H]2C)c2cc(N3C(=O)c4cccc5cccc3c45)ccc21,0.0493,-4.79,-2.73,-4.46,-2.84,1.32 (inactive),-1.15,-2.09,-5.51 (inactive),-6.41,-1.2 (inactive),-9.06 (active),-0.0753 (inactive),1.19 (inactive),2.37 (inactive),2.05 (inactive),-6.23,0.137,0.254 (inactive),0.339
CO[C@H]1O[C@H](CO)[C@@H](OC(=O)Nc2ccccc2)[C@H](OC(=O)Nc2ccc3c(c2)OCO3)[C@H]1OC(=O)Nc1ccc2c(c1)OCO2,1.27,-1.27,-1.03,-1.98,-0.136,3.03 (inactive),-0.629,0.398,-1.33 (inactive),-0.697,-0.613 (inactive),-0.652 (inactive),-0.48 (inactive),1.69 (inactive),2.13 (inactive),0.828 (inactive),-0.638,0.137,1.04 (inactive),0.846
CC(C)C[C@@H]1NC(=O)[C@@H]2C[C@H](C(=O)NCCCCCNC(=O)CS)[C@H](c3cccc(OCCO)c3)N2C1=O,1.28,-0.646,-1,0.134,0.236,0.321 (inactive),0.14,0.072,0.621 (inactive),0.474,-0.928 (inactive),1.47 (inactive),-0.168 (inactive),-1.14 (inactive),0.186 (inactive),-0.115 (inactive),0.673,-0.0351,1.58 (inactive),0.785
